About 83,000 compounds went through this panel and 20% of them were active in at least one assay; those are over-represented in the sample as a whole.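 For each line, cells grew in 96-well plates with the test compound present at a single concentration for 48 hours.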 Unmarked numbers belong to inactive results. The source made the active and inactive calls. The calls were made as follows: active = growth percent below 10; inactive = the rest.

What all share (experiment): NCI-60 one-dose screen, 48 h (100 = growth as untreated, 0 = no growth, -100 = all killed)
Conditions in all cases: 10 µM unless noted

For assay [1], the system named is RPMI-8226 leukemia.
In assay [2] the test system is OVCAR-8 ovarian.
Assay [3] relates to OVCAR-5 ovarian.
The test system of assay [4] is OVCAR-4 ovarian.
Assay [5] relates to SK-OV-3 ovarian.
Assay [6] has as its system IGROV1 ovarian.
The subject of assay [7] is OVCAR-3 ovarian.
Assay [8] concerns HS 578T breast.
Assay [9] deals with NCI/ADR-RES ovarian.
Assay [10] concerns T-47D breast.
The subject of assay [11] is BT-549 breast.
For assay [12], the system named is MDA-MB-435 melanoma.
Assay [13] deals with SW-620 colon.
The test system of assay [14] is MCF7 breast.
Assay [15] has as its system HCT-116 colon.
For assay [16], the system named is KM12 colon.
Assay [17] relates to HCC-2998 colon.

As to `CCOC(=O)/C(=C/c1ccccc1)C(=O)c1ccccc1`, the growth is 3.77% (active) in assay [1]; 65.3% in assay [2]; 97.3% in [3]; 81.8% in [4]; 92.6% in assay [5]; 65.8% in assay [6]. Besides, the growth was 63.5% in assay [7]; 88% in assay [8]; 65.3% in assay [9]; 73.6% in [10]; 73.4% in [11]; 50.8% in assay [12]. The growth in [13] is 70.9%; in assay [14], 41.1%; in assay [15] it was 39.4%; in assay [16], 67.1%.
For the compound `O=C(Nc1ccc(Cl)cc1)c1cc2c(cc1O)[nH]c1ccccc12`, the growth in assay [1] is -61.6% (active); in assay [2], 8.57% (active); in assay [3], 59.8%; in assay [4], 30.6%; in assay [5], 24.4%; in assay [6], 163%. Besides, the growth in assay [7] is 6.34% (active); in [8], 52%; in assay [9], 0.0543% (active); in assay [10] it was -1.88% (active); in [11], 26.5%; in assay [12], -25.6% (active). Also, the growth is 19.1% in assay [13]; 8.67% (active) in [14]; 14.1% in assay [15]; -21.5% (active) in [17]; 37.5% in assay [16].
Regarding `COc1ccc(C2CC(c3ccc(OC)c(OC)c3)=NN2C(=O)c2cc(OC)c(OC)c(OC)c2)c(OC)c1` (configuration not stated), the growth is 92.4% in assay [1]; 91.2% in assay [2]; 93% in assay [3]; 74.7% in [4]; 65.6% in assay [5]; 61.6% in assay [6]. Moreover, the growth in assay [7] is 52.9%; in assay [8], 49.6%; in [9], 53.2%; in [10], 82%; in assay [11], 63.2%; in assay [12] it was 3.86% (active). Also, the growth is 62.2% in assay [13]; 35.1% in assay [14]; 68.7% in [15]; 96.5% in assay [17]; 61.5% in assay [16].
On to `O=C(/C=C/c1ccc(Cl)cc1)c1ccccc1`, for which the growth was 1.52% (active) in assay [1]; 97.5% in [2]; 99.5% in [3]; 107% in [4]; 126% in [5]; 101% in assay [6]. The growth in assay [7] was 101%; in assay [8] it was 126%; in assay [9] it was 107%; in assay [10], 92.4%; in assay [11], 104%; in [12], 97%. Further, the growth in assay [13] is 89.3%; in [14] it was 24.1%; in assay [15], 54%; in [16], 77.1%.
For the compound `Oc1ccccc1C=Nc1ccccc1N=Cc1ccccc1O.[Cu+2]`, the growth in assay [1] was 19.1%; in assay [2], 15.1%; in assay [3], 103%; in assay [4], 35.5%; in assay [5], 76%; in assay [6], 55.5%. Moreover, the growth in assay [7] was 71.7%; in [8] it was 137%; in assay [9], 20.2%; in assay [10] it was 20.2%; in assay [12], 56%; in assay [13], 83.4%. The growth in [14] is 27.6%; in [15], 57.9%; in [17], 74.2%; in [16], 44.6%.
With `CCN(CC)CCCCNc1c2ccccc2[n+](C)c2c1[nH]c1ccccc12`, the growth in [1] is -42.6% (active); in assay [2], -11.9% (active); in [3], -5.18% (active); in [4], -2.34% (active); in assay [5], -11.5% (active); in assay [6], -34.2% (active). Further, the growth in [7] was -13.6% (active); in assay [8], -48.1% (active); in [9], 86.5%; in assay [10] it was -11.7% (active); in assay [12], -77.1% (active); in [13] it was -7.04% (active). The growth in [14] is -7.18% (active); in assay [15], 0.472% (active); in assay [17] it was -56.4% (active); in assay [16], -12.9% (active).
In the case of `CSC1=Nc2c(c(C)c(-c3ccccc3)n2CCCN2CCCCC2)C2=NC(=O)C[C@H](C)N12`, the growth in assay [1] is -51.1% (active); in assay [2], 44.6%; in assay [3] it was 83.1%; in [4], 43.6%; in assay [5], 26.9%; in assay [6] it was 22.6%. Also, the growth in assay [7] was 24.5%; in assay [8], 11%; in assay [9] it was 82.4%; in assay [10], -2.25% (active); in [12], 26.3%; in assay [13] it was 61.5%. For the same compound, the growth was 13.9% in [14], 42.9% in assay [15], 60.7% in [17] and 2.35% (active) in [16].
`CC1=CSC2=NCCN12`: the growth in [1] is 106%; in [2] it was 112%; in assay [3] it was 107%; in assay [4], 103%; in assay [5], 110%; in assay [6], 108%. Moreover, the growth in assay [7] is 113%; in assay [8] it was 110%; in [9], 100%; in [10], 109%; in assay [12], 111%; in assay [13], 102%. Also, the growth in assay [14] was 96.6%; in assay [15] it was 111%; in [17], 108%; in assay [16], 109%.
Take `NC(=O)N/N=C/c1ccc(Br)o1`: the growth in [1] is 109%; in assay [2], 107%; in [3], 98.7%; in [4], 111%; in assay [5] it was 101%; in assay [6], 97.8%. Further, the growth is 113% in [7]; 109% in [8]; 105% in [9]; 91.4% in assay [10]; 104% in [11]; 113% in assay [12]. Besides, the growth in assay [13] is 114%; in [15], 105%; in assay [17], 96.5%; in assay [16], 108%.
As for `CC(C)(C)c1ccc(S(=O)(=O)O)s1`, the growth in assay [1] was 95.9%; in assay [2], 108%; in assay [3] it was 96.3%; in [4], 96.6%; in assay [5] it was 101%; in [6], -12.6% (active). The growth in assay [7] was 115%; in assay [8], 88.8%; in assay [9] it was 106%; in [10], 97.9%; in assay [12] it was 102%; in assay [13], 108%. Besides, the growth in assay [14] is 98%; in assay [15] it was 107%; in assay [17], 112%; in assay [16] it was 112%.

The record behind these values is PubChem BioAssay (NCI).
